Our source for the outcome and AC50 values is PubChem BioAssay (EPA / NIEHS).

Assay [1] concerns the target Bile acid receptor (Homo sapiens) (UniProt Q96RI1). In words: OT_FXR_FXRSRC1_0480: Odyssey Thera (OT) 8-hour HEK293T Protein-Complementation Assay for Farnesoid X receptor/SRC-1 Co-activator (AID 2283383). In a few lines: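 Readings were taken 8 h after dosing HEK293T cells in a split-reporter complementation format pairing FXR with SRC-1. Increased fluorescence relative to DMSO-treated wells defined activity.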

For assay [2] the target is unchanged. In words: OT_FXR_FXRSRC1_1440: Odyssey Thera (OT) 24-hour HEK293T Protein-Complementation Assay for Farnesoid X receptor/SRC-1 Co-activator (AID 2283384). In a few lines:
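Single endpoint, analysed for increased fluorescence against DMSO controls. HEK293T cells carrying FXR and SRC-1 linked to complementary reporter halves were exposed to chemicals for 24 h before reading.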

For assay [3], the target named is Retinoic acid receptor RXR-alpha (Homo sapiens) (UniProt P19793). In words: OT_NURR1_NURR1RXRa_0480: Odyssey Thera (OT) 8-hour HEK293T Protein Complementation Assay for Nurr1/retinoid X receptor (RXR) (AID 2283385). In a few lines: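 Gain in fluorescent complementation signal over DMSO, measured 8 hours after chemical dosing of human kidney HEK293T cells, indicated enhanced Nurr1–RXRα association.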
Chain of Retinoic acid receptor RXR-alpha (Homo sapiens) (P19793 whole entry, looked up): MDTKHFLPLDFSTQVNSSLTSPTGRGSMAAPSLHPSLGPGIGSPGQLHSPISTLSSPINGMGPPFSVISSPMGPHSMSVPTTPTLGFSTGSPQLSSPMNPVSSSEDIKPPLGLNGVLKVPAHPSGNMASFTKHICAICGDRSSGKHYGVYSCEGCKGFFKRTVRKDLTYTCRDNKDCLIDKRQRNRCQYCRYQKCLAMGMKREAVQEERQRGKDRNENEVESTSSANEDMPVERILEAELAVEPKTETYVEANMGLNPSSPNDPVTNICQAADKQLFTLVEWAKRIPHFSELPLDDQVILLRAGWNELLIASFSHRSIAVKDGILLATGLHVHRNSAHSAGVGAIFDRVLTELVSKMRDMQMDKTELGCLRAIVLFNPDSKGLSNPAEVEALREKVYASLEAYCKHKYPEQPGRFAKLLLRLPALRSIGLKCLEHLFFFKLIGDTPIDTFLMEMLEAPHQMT

Assay [4] shares this target. In words: OT_NURR1_NURR1RXRa_1440: Odyssey Thera (OT) 24-hour HEK293T Protein Complementation Assay for Nurr1/retinoid X receptor (RXR) (AID 2283386). In a few lines:
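Cell-based binding reporter: HEK293T cells, 24 h exposure, fluorescence-detected fragment complementation, DMSO as baseline.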

The target in assay [5] is Peroxisome proliferator-activated receptor gamma (Homo sapiens) (UniProt P37231). Description: OT_PPARg_PPARgSRC1_0480: Odyssey Thera (OT) 8-hour Protein-Complementation Assay for Peroxisome Proliferator-activated Receptor Gamma / SRC-1 Co-activator (AID 2283387). In a few lines: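 Read-out: 488 nm N/C fluorescence ratio from complemented Venus YFP fragments, ≥350 cells per image, gain-of-signal fitted against DMSO baseline. Fusions of PPARg/SRC-1 with IFP1/IFP2 expressed transiently in HEK293T; compounds applied 8 h.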
Chain of Peroxisome proliferator-activated receptor gamma (Homo sapiens) (P37231 whole entry, looked up, the tested form may be a part): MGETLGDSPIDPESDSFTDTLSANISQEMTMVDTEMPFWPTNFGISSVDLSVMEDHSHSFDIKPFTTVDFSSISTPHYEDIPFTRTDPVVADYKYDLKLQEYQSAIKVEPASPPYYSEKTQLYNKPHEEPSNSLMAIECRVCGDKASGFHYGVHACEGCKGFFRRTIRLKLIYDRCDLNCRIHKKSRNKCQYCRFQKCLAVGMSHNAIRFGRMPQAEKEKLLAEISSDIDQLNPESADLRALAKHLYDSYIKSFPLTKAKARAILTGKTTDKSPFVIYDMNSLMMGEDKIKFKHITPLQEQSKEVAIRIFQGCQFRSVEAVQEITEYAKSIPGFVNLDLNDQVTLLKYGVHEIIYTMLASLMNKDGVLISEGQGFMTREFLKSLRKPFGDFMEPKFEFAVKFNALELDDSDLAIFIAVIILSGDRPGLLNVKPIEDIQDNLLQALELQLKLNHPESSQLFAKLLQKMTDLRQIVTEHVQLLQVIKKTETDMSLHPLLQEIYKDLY

Assay [6] has the same target. In words: OT_PPARg_PPARgSRC1_1440: Odyssey Thera (OT) 24-hour Protein-Complementation Assay for Peroxisome Proliferator-activated Receptor Gamma/ SRC-1 Co-activator (AID 2283388). An outline of the steps: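 HEK293T transiently transfected with PPARg/SRC-1 split-Venus YFP fusions 48 h before dosing, then treated 24 h at 37C. Fixed cells imaged; nuclear/cytoplasmic 488 nm fluorescence ratio, gain of signal versus DMSO.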

Read-out in assay [7]: Tumor necrosis factor receptor superfamily member 6 (Homo sapiens) (UniProt P25445)
In words: LTEA_HepaRG_FAS: Life Technologies and Expression Analysis (LTEA) Assay for Fas cell surface death receptor (FAS) using HepaRG (AID 2283447; active = hit-call score of the fitted dose curve at least 0.9, where 1 is the maximum; inactive = score below 0.9). The following applies: mRNA level, 48 h; actives raise or lower the signal. An outline of the steps:
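FAS transcript level was measured by TaqMan qRT-PCR against three housekeeping genes after 48 h chemical exposure. Cells were HepaRG, 0.5% DMSO vehicle, with a top concentration of 100 uM and half-log dilutions over eight points, in duplicate.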

Read-out in assay [8]: Fatty acid synthase (Homo sapiens) (UniProt P49327)
In words: LTEA_HepaRG_FASN: Life Technologies and Expression Analysis (LTEA) Assay for Fatty Acid Synthase (FASN) using HepaRG (AID 2283448; active = hit-call score of the fitted dose curve at least 0.9, where 1 is the maximum; inactive = score below 0.9;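 for AC50: differentiated human HepaRG liver cells in serum-free induction medium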). The note with it: mRNA level, 48 h; actives raise or lower the signal. In a few lines:
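In human HepaRG cultures, 48 h chemical exposure (up to 100 uM, 0.5% DMSO) preceded TaqMan qRT-PCR of FASN.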

Read-out in assay [9]: Cyclin D2 (CCND2), CCND2 (gene 894)
Description: LTEA_HepaRG_CCND2: Life Technologies and Expression Analysis (LTEA) Assay for Cyclin D2 (CCND2) using HepaRG (AID 2283449; active = hit-call score of the fitted dose curve at least 0.9, where 1 is the maximum; inactive = score below 0.9). The note with it: mRNA level, 48 h; actives raise or lower the signal. An outline of the steps:
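CCND2 transcript levels, quantified by qRT-PCR and normalised to three housekeeping genes, were fitted bidirectionally against 0.5% DMSO. HepaRG cultures were dosed 48 h in duplicate with an 8-point half-log series up to 100 uM.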

Assay [10] can be described thus: CEETOX_H295R_OHPROG: CeeTox H295R High-throughput Steroidogenesis Assay for OH-Progesterone (OHPROG) (AID 2283435; active = hit-call score of the fitted dose curve at least 0.9, where 1 is the maximum; inactive = score below 0.9;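 for AC50: 17alpha-hydroxyprogesterone secreted into medium measured by HPLC-MS/MS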). The note with it: actives raise or lower the signal. In a few lines:
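Human adrenocortical H295R cells, passage 10 or lower, were treated with chemical for 48 h after forskolin priming, and hormone output in the medium was quantified by LC-MS/MS.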

Assay [11] can be described thus: CEETOX_H295R_CORTISOL: CeeTox H295R High-throughput Steroidogenesis Assay for Cortisol (AID 2283438; active = hit-call score of the fitted dose curve at least 0.9, where 1 is the maximum; inactive = score below 0.9;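 note: cortisol secreted into medium quantified by LC-MS/MS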). The note with it: actives raise or lower the signal. An outline of the steps: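 Steroidogenesis in H295R, per modified OECD 456: 48 h forskolin (10 uM), then 48 h exposure, 0.1% DMSO. Cortisol by extraction and tandem MS; viability by MTT (570/650 nm); cytotoxic chemicals diluted and re-tested.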

Assay [12] in a line: CEETOX_H295R_DOC: CeeTox H295R High-throughput Steroidogenesis Assay for DOC (AID 2283439; active = hit-call score of the fitted dose curve at least 0.9, where 1 is the maximum; inactive = score below 0.9). The note with it: actives raise or lower the signal. In a few lines: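 H295R, fsk 10 uM ×48 h pre, cmpd ×48 h (0.1% DMSO). Media → MTBE extr. → LC-MS/MS, DOC. Bidirectional fit vs DMSO; MTT viability same wells, re-test diluted if <70%.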
A short description of assay [13]: CEETOX_H295R_11DCORT: CeeTox H295R High-throughput Steroidogenesis Assay for 11-Deoxycortisol (11DCORT) (AID 2283432; active = hit-call score of the fitted dose curve at least 0.9, where 1 is the maximum; inactive = score below 0.9;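 for AC50: 11-deoxycortisol secreted into the medium measured by LC-MS/MS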). The note with it: actives raise or lower the signal. An outline of the steps:
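H295R cells; 10 uM forskolin prestim 48 h; compound in 0.1% DMSO 48 h; media extracted with MTBE; 11-deoxycortisol by LC-MS/MS, 7-point standard curve; gain/loss vs DMSO baseline; viability by MTT in same wells.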

Assay [14] in a line: CEETOX_H295R_OHPREG: CeeTox H295R High-throughput Steroidogenesis Assay for OH-Pregnenolone (OHPREG) (AID 2283434; active = hit-call score of the fitted dose curve at least 0.9, where 1 is the maximum; inactive = score below 0.9). The following applies: actives raise or lower the signal. In a few lines: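 Secreted 17alpha-hydroxypregnenolone measured by HPLC-MS/MS after liquid-liquid extraction. Human adrenal H295R cells received 48 h forskolin (10 uM) stimulation before 48 h chemical exposure at 0.1% final DMSO; MTT viability in same wells; bidirectional fit against DMSO.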

A short description of assay [15]: CEETOX_H295R_PROG: CeeTox H295R High-throughput Steroidogenesis Assay for Progesterone (PROG) (AID 2283442; active = hit-call score of the fitted dose curve at least 0.9, where 1 is the maximum; inactive = score below 0.9;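 for AC50: human H295R adrenal cells primed with 10 µM forskolin before dosing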). The note with it: actives raise or lower the signal. In a few lines:
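H295R adrenal cells prestimulated 48 h with 10 uM forskolin, then exposed 48 h to test chemical in 0.1% DMSO. Progesterone in medium quantified by HPLC-MS/MS after MTBE extraction; viability checked by MTT in same wells.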

Values joined by “and” are separate entries in the source; they are usually repeats but may differ in a detail not shown here. Identical values can stand only once. Records with an inconclusive call do not appear. Some structures have more than one record in an assay (separate samples or runs), and their calls can disagree. Active and inactive are the calls of the source. Rule for the calls, unless noted: active = hit-call score of the fitted dose curve at least 0.9, where 1 is the maximum; inconclusive = response in the unintended direction; inactive = score below 0.9.

Chain of Fatty acid synthase (Homo sapiens) (P49327 whole entry, looked up): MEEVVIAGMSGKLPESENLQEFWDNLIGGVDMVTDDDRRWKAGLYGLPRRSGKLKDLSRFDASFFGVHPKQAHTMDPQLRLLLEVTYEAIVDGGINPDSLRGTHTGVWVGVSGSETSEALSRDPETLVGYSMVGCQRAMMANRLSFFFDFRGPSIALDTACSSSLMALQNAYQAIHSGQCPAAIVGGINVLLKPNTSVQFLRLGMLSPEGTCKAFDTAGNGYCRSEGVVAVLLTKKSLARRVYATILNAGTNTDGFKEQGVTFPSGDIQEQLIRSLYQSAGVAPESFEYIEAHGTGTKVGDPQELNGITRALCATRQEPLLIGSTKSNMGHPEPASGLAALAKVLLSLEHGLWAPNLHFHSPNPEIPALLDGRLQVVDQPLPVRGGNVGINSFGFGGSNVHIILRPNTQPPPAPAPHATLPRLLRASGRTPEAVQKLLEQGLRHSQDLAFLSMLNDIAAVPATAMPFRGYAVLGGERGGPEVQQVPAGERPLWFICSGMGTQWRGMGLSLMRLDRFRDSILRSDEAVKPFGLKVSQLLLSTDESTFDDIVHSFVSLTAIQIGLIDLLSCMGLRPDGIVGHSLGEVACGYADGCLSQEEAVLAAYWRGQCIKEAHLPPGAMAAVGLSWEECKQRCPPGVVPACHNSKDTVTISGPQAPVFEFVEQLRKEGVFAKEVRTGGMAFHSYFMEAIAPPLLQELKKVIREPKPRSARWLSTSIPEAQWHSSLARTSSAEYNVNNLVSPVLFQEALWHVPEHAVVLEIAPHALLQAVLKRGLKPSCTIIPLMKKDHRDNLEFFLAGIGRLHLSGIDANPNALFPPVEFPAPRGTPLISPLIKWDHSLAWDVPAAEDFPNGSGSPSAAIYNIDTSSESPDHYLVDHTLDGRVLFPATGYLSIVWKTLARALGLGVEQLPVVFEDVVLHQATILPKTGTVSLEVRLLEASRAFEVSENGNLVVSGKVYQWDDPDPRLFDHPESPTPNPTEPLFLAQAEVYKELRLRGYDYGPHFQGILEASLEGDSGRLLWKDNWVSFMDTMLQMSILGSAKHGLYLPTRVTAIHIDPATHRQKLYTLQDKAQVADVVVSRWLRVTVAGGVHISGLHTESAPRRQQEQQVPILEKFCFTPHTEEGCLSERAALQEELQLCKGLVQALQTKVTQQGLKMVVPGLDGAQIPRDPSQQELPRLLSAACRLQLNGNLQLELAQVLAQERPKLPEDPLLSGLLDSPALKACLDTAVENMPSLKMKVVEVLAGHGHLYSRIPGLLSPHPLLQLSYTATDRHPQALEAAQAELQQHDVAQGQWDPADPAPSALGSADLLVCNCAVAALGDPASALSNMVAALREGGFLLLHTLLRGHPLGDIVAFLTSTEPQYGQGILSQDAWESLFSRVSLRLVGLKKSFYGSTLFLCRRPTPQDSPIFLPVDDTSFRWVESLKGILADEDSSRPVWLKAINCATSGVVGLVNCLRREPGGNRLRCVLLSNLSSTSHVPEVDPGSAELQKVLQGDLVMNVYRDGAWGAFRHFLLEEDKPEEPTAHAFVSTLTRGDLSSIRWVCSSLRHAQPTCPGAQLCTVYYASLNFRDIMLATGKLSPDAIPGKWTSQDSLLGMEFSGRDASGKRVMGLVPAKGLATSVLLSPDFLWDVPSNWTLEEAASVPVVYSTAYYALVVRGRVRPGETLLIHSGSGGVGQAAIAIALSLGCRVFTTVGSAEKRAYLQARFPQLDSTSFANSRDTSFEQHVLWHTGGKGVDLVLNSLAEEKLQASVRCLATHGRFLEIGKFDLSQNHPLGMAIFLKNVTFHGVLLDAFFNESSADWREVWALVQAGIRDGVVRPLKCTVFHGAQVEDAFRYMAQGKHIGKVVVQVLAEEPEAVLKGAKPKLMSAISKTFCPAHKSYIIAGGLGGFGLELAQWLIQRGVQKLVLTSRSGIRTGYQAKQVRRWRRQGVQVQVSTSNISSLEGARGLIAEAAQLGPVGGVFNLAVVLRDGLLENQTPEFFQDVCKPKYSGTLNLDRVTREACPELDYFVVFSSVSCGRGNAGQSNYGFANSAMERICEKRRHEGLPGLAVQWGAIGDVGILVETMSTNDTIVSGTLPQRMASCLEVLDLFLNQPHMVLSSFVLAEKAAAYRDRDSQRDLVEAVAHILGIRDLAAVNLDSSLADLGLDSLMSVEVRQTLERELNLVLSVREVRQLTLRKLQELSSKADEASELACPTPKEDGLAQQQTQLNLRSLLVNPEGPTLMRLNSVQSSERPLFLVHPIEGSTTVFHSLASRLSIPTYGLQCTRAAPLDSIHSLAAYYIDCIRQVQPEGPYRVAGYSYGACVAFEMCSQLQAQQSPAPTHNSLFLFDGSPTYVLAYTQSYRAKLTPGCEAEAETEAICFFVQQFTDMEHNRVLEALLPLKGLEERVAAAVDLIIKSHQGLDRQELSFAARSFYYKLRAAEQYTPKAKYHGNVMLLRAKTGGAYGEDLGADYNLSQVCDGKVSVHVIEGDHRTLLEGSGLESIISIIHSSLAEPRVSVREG
Chain of Bile acid receptor (Homo sapiens) (Q96RI1 whole entry, looked up): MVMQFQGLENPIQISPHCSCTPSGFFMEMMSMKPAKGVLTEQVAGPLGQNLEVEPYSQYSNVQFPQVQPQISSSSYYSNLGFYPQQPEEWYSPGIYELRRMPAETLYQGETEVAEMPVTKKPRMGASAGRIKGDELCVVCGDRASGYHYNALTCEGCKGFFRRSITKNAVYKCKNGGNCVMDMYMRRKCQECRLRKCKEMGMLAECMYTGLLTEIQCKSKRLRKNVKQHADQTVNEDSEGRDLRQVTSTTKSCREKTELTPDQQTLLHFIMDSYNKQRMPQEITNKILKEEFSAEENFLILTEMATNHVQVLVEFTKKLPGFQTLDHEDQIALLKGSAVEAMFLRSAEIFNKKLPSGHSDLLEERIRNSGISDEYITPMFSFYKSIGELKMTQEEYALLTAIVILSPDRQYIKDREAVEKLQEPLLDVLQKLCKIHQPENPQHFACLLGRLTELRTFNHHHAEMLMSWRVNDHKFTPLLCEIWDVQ

On to `C=CCc1ccc(OC)c(OC)c1`, for which the result in assay [1], in assay [2], in assay [3], in assay [4], in assay [5] and in assay [6] was inactive. The compound was called inactive in assay [7], in assay [8] and in [9].

`CC(COCC(C)OC(=O)c1ccccc1)OC(=O)c1ccccc1` (stereo unspecified): in [1], the AC50 is 19.4 µM (active). Also, the compound was classed as inactive in [2], in assay [3], in assay [5], in assay [6], in assay [10] and in assay [11]. In addition, the compound was classed as inactive in [12], in assay [7], in assay [8] and in assay [9].

`Cc1cc(SC2=C(O)C[C@@](CCc3ccc(N)cc3)(C(C)C)OC2=O)c(C(C)(C)C)cc1CO`: the compound was called inactive in assay [1], in [2], in [3], in assay [5], in [6] and in assay [7]. Also, the result in assay [8] and in [9] was inactive.

For `CCCCC(CC)COP(=O)(OCC(CC)CCCC)OCC(CC)CCCC` (stereo unspecified), the AC50 in assay [1] is 15.6 µM (active); in assay [2] it was 67.1 µM (active); in [4], 76.1 µM (active). The outcome in [3], in assay [4], in assay [5], in assay [6], in assay [7] and in [8] was inactive. Also, the result in [9] was inactive.

In the case of `Nc1nc(Cl)nc2c1ncn2[C@H]1C[C@H](O)[C@@H](CO)O1`, the AC50 was 15.2 µM (active) in assay [1]; 21.1 µM (active) in assay [2]; 50 µM (active) and 41.2 µM (active) in assay [3]; 46.7 µM (active) and 44.1 µM (active) in assay [4]; 6.46 µM (active) in [14]; 0.201 µM (active) in assay [12]. For the same compound, the AC50 in [15] was 0.128 µM (active); in assay [7] it was 0.209 µM (active); in [8] it was 1.59 µM (active). The result in assay [13], in [10], in assay [11] and in assay [9] was inactive.

As for `Cn1cnc2c1c(=O)[nH]c(=O)n2C`, the compound was classed as inactive in assay [1], in assay [2], in [3], in assay [4], in assay [5] and in assay [6]. The compound was called inactive in [7], in assay [8] and in [9].

Turning to `Oc1ccccc1O`, the call in [3], in [5], in assay [6], in assay [13], in assay [14] and in [10] was inactive. For the same compound, the outcome in assay [12], in [15], in [7], in assay [8] and in assay [9] was inactive. In assay [4], the AC50 was 16 µM (active) and 23.7 µM (active).

For the compound `Cc1cn([C@H]2C=C[C@@H](CO)O2)c(=O)[nH]c1=O`, the compound was called inactive in assay [1], in assay [3], in assay [5], in assay [6], in assay [7] and in assay [9].

Consider `CCCCCCC(C=O)=Cc1ccccc1`, for which the AC50 was 50 µM (active) in [1] and 73.4 µM (active) in assay [3]. The outcome in assay [2], in assay [4], in assay [5], in assay [6], in [7] and in assay [8] was inactive.

With `O=C1c2c(O)cccc2Cc2cccc(O)c21`, the compound was classed as inactive in assay [1], in assay [2], in [3], in assay [4], in assay [5] and in [6]. The result in assay [14], in assay [11], in [12], in assay [15], in assay [7] and in assay [8] was inactive. In addition, the outcome in assay [9] was inactive. The AC50 is 50 µM (active) in assay [13] and 66.3 µM (active) in assay [10].
